Data from PubChem BioAssay (NCI).
The panel holds about 83,000 compounds, 20% with a hit somewhere; the sample as a whole holds those more often.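 96-well plates, one dose, 48 hours. Percent growth reported; active if below 10.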 Values without a mark were called inactive. The source made the active and inactive calls.

These compounds were tested on HL-60(TB) leukemia (assay: NCI-60 one-dose screen, 48 h (100 = growth as untreated, 0 = no growth, -100 = all killed)). Conditions: 10 µM unless noted.

Structure (SMILES) | growth
COc1ccc(N(Cc2cc(OC)c(OC)c(OC)c2)C2OC(=O)c3ccccc32)cc1 (stereo not given) | 2.92% (active)
COc1ccc(C(=O)c2cc(OC)c(OC)c(OC)c2)cc1O | -29.1% (active)
O=C1NC(=O)C(=Cc2cn(Cc3cn(Cc4ccc(Cl)cc4Cl)nn3)c3ccccc23)C(=O)N1 | 73.8%
NS(=O)(=O)c1ccc(-n2nc(C(=O)N/N=C\c3ccc(F)cc3)cc2-c2ccc(Br)cc2)cc1 | 71%
COC(=O)[C@H](Cc1cn(C)cn1)NC(=O)[C@H](CC(C)C)NC(=O)Nc1cc(C(F)(F)F)cc(C(F)(F)F)c1 | -72.6% [100 µM] (active)
CNC(=O)c1cc(Oc2ccc(NC(=O)Nc3ccc(Cl)c(OC4CCCCC4)c3)c(F)c2)ccn1 | 82.9%
COc1ccc(C=C2c3ccccc3-c3ccccc32)cc1 | 23.6%
O=C(Nc1ccc(-n2ccc3c(NC(=O)c4ccccc4)nccc32)cc1)c1cccc(C(F)(F)F)c1 | 16.8%
COC(=O)/C=C1\SC(=Nc2ccc(C(F)(F)F)cc2)N(CCc2c[nH]c3ccccc23)C1=O | -55.4% (active)
Cc1c(C(=O)O)c(=O)n(-c2ccccc2)n1C | 109%
O=C1/C(=C/c2ccc(Cl)cc2)SC(=Nc2ccc(Cl)cc2)N1Cc1nc2ccccc2[nH]1 | 95.8%
COc1cccc(/C=N/NC(=O)c2ccccc2Nc2ccnc(C(F)(F)F)c2)c1O | 34.8%
COc1ccc2nc3cc(Cl)ccc3c(NCCCNCCO)c2c1 | -14.3% (active)
CCn1c(-c2cc3c([nH]c4ccccc43)c(-c3cccc(O)c3)n2)n[nH]c1=S | 4.16% (active)
c1ccc2cc3c(Nc4ccc(N5CCOCC5)cc4)ccnc3cc2c1 | 99.1%
CC(C)C[C@H](NC(=O)CCn1ccc2ccccc2c1=O)B(O)O | 28.1%
O=C(O)c1cn(C2CC2)c2cc(N3CCN(Cc4c(O)ccc5ccccc45)CC3)c(F)cc2c1=O | 71.6%
COc1ccc(C2=NN(C(C)=O)C(c3ccc(Oc4ccnc5cc(Cl)ccc45)c(OC)c3)C2)cc1 (stereo not given) | 78.4%
Nc1ccc2c(c1)C(=O)NC2=O | 71.1%
CC(C)=CC/C=C(/C)[C@H]1CC[C@]2(C)[C@@H]1CC[C@@H]1[C@@]3(C)CC/C(=N/O)C(C)(C)[C@@H]3CC[C@]12C | 5.9% [100 µM] (active)

Structure (SMILES) | growth
COc1ccc(-c2nn(-c3ccc(NC(=O)Nc4ccc(Cl)c(C(F)(F)F)c4)cc3)cc2-c2ccncc2)cc1Cl | -11.9% (active)
Cc1cc(Cc2cc(C)c(N)cc2N)c(N)cc1N | 85.6%
CCOC(=O)CCN(c1c(Cl)ssc1=O)C(C)C | 101%
CCCCCCCC/C=C\CCCCCCCCOc1ccccc1CC(=O)NCC[N+]1(C)CCOCC1 | 67.2%
O=[N+]([O-])c1ccc(C(c2ccccc2)c2ccccc2)cc1 | 79.3%
FC(F)(F)c1[nH]ncc1-c1nc2c(N3CCCCC3)cc3[nH]ncc3c2c2c1CCCC2 | -1.46% (active)
CC1(C)CC[C@]2(CO)CC[C@]3(C)C(=CC[C@@H]4[C@@]5(C)CC[C@H](NCO)C(C)(C)[C@@H]5CC[C@]43C)[C@@H]2C1 | -60.5% (active)
CCN1CCN(Cc2ccc(NC(=O)Nc3cccc(-n4ccc5c(NC(=O)c6ccccc6)nccc54)c3)cc2C(F)(F)F)CC1 | 112%
COC(=O)C(Cc1ccccc1)NC(=O)NC(=O)NC(=O)CI (stereo not given) | -51.3% (active)
O=C1c2ccccc2C(=O)C1c1ccc(Br)cc1 | 105%
CN(Cc1ccccc1)c1nc(Cl)c(C2CC(c3ccc(F)cc3)=NN2C=O)s1 (stereo not given) | 102%
Cn1cc(-c2csc(-c3cn(C(=O)OC(C)(C)C)c4ccccc34)n2)c2cccnc21 | 65.8%
CC(C)(C)[C@H](OCc1cn([C@H]2C[C@@H](O)[C@@H](CO)O2)c(=O)[nH]c1=O)c1ccc(C#Cc2ccccc2)cc1[N+](=O)[O-] | 70.4%
CC1(C)N=C(N)N=C(N)N1c1ccc(OCC(=O)Nc2ccccc2)c(Cl)c1 | 13.8%
CCCCC(=O)OCC1OC(n2cnc3c(=S)nc[nH]c32)C(OC(=O)CCCC)C1OC(=O)CCCC (stereo not given) | 12.5%
O=C(O)c1ccc(-n2cc(/C=N/Nc3ccc(Cl)cc3Cl)c(-c3ccccc3)n2)cc1 | -81.8% (active)
O=C1OCCCCCCCCCC#Cc2ccccc21 | 88.7%
Cc1cccc(NC(=O)c2sc3nc4c(cc3c2N)CCC4)c1C | 8.43% (active)
CN1CCN(C(=O)c2c3c(n4ccccc24)C(=O)c2ncccc2C3=O)CC1 | 53.4%
CC(C)(C)OC(=O)NCCc1ccc(N=C=S)cc1 | 19.8%
